# Compounds with a hit are over-represented: about 4.6% of the library has one in this group of screens.
# GBA mod = Glucocerebrosidase. AID 360, 2006. 48,000 tested, 1.1% active. Potency, µM. purified enzyme, resorufin glucoside fluorescence (screen aimed at inhibitors), 20 min; in the data active means potency below about 15 µM; inconclusive means mostly about 16 µM to 33 µM;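 further: the screen sought inhibitors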
#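 Compounds titrated against 0.2 nM normal enzyme, 30 uM resorufin beta-D-glucopyranoside substrate, citrate/phosphate buffer with taurocholate and tween-20, pH 5.9. Reaction ran 20 min at room temperature; fluorescence (Ex 548/Em 600) gave AC50.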
# Bst PK mod = Pyruvate Kinase | 51,000 tested, 1.2% active | Potency, µM | purified pyruvate kinase, luminescence ATP production; ribose 5-phosphate activator present at AC10; in the data active means potency below about 11 µM; inconclusive means mostly about 12 µM to 25 µM;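 the screen sought inhibitors and activators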;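 further: scaled between full activation by ribose 5 phosphate and full inhibition by luteolin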
# Hsp90 Hop PPI = qHTS Assay for Disrupters of an Hsp90 Co-Chaperone Interaction. Hsp90 C-terminal peptide / TPR2A (Hop) interaction, human. AlphaScreen TPR2A-His6 binding biotin-Hsp90 C-terminal peptide. Potency, µM (doses to about 57 µM), for inactives: at the highest dose activity change, negative = inhibition. 71,000 tested, 0.44% active. AID 595, 2007; active means well fitted curve in either direction with a large enough effect; inconclusive means small, poorly fitted or top-dose-only effect, or another doubt; further: on the % scale 0 is the no-effect control and ±100 the full control effect
# Tau filament bind = qHTS Assay for Tau Filament Binding; 71,000 tested, 2% active; recombinant tau filaments, thioflavin S fluorescence, 15 h; filaments grown with octadecylsulfate alongside compound; Potency, µM (doses to about 57.1 µM), without a hit: top-dose activity change, negative = inhibition;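 further: on the % scale 0 is the no-effect control and ±100 the full control effect; actives lower thioflavin S fluorescence by blocking filaments or displacing dye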
# Target sequence (P10636 whole entry, looked up): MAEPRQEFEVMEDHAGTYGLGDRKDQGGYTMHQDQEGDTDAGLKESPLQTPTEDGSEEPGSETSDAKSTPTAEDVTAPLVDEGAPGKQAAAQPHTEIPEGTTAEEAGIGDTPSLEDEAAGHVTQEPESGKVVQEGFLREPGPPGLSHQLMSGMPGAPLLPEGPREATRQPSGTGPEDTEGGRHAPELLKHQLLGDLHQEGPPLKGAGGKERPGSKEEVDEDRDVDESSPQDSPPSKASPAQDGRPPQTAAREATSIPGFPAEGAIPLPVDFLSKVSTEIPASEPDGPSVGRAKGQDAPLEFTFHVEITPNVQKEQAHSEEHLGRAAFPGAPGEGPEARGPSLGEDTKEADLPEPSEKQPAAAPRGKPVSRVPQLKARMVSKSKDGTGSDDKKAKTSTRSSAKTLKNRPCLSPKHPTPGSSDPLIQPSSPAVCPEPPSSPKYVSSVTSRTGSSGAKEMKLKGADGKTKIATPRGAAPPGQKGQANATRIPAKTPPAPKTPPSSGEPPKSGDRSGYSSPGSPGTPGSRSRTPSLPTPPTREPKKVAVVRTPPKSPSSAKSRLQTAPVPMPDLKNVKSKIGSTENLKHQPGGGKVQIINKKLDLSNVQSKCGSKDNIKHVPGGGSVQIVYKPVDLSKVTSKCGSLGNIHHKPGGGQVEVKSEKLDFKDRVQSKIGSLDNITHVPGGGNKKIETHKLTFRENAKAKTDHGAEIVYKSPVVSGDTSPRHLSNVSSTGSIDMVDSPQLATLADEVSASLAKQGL
#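 Assay mix: 1 uM His-tagged tau, 30 uM sodium octadecylsulfate, thioflavine S dye in HEPES/NaCl/DTT buffer. Compound is added prior to the inducer. Fluorescence after 15 h at 37 C.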
# USP2a inhib = qHTS Assay for Inhibitors of Ubiquitin-specific Protease USP2a; Ubiquitin carboxyl-terminal hydrolase 2 (Homo sapiens), O75604; USP2a enzymatic assay, qHTS inhibition; Potency, µM (titrated, usually from 38.3 µM), inactives show at the top dose activity change, negative = inhibition, actives largely listed as inhibitors; 60,000 tested, 0.1% active; further: nearly all actives have a fitted effect of over 60% in size
#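 20 nM USP2 core + cpd, 30 min RT; add 20 nM Ub-PLA2/20 uM NBD C6-HPC; read Ex460/Em535 at 0 h and 2.5 h. Normalized to NEM; qHTS curve fit/classification.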
# ALOX15 inhib = qHTS Assay for Inhibitors of 15-hLO (15-human lipoxygenase); Polyunsaturated fatty acid lipoxygenase ALOX15 (Homo sapiens), P16050; 74,000 tested, 1.4% active; AID 887, 2007; Potency, µM (highest dose often 57.1 µM), for the others: top-dose activity change, negative = inhibition, most hits filed as inhibitors; purified 15hLO-1, xylenol orange hydroperoxide absorbance; further: on the % scale 0 is the no-effect control and ±100 the full control effect; nearly all actives have a fitted effect of over 55% in size
#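 Quantitative HTS in 25 mM Hepes pH 7.5 containing 0.01% Triton X-100: human 15hLO-1 at 40 nM, arachidonic acid at 50 uM, 6 min turnover. Product quantified via ferrous oxidation/xylenol orange, 573:405 nm absorbance ratio.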
# * marks the source's active call; other numbers are inactive results; i = inactive; ? = inconclusive; . = no result given; ! = not confirmed by another sample; [ ] = another dose, or the depositor's remark. Unless noted, the call rests on the fitted dose curve; in most records, active means well fitted curve in the direction sought with a large enough effect; inconclusive means small, poorly fitted or top-dose-only effect, or another doubt; inactive means no such curve, though single readings can be large; an effect the other way counts as inactive or inconclusive. Potency means the concentration at half of the fitted maximal effect.
SMILES,GBA mod,Bst PK mod,Hsp90 Hop PPI,Tau filament bind,USP2a inhib,ALOX15 inhib
Cc1nnc(NC(=O)c2c(F)c(F)c(F)c(F)c2F)s1,?,>57,3%,-7%,-4%,4%
Cn1c(=O)n(CCc2ccccc2)c(=O)c2c1nc1n2CCCN1CCc1ccccc1,9*,>57,-12%,-24%,-1%,-29%
Cc1nnc(NC(=O)c2sc3ccccc3c2Cl)s1,15*,2.1*,-1%,-4%,17%,8%
N#Cc1c(N)nc(SCc2ccccc2)c(C#N)c1-c1ccco1,>77,>57,17%,-11%,40%,?
COc1ccc(CNc2ncncc2-c2ccc(N(C)C)cc2)c(OC)c1,.,.,-27%,?,0%,20µM*
Cc1ccc(-c2nc(-c3ccccn3)no2)cc1,.,.,.,.,.,5%
COC(=O)N1[C@H](C)C=C[C@]1(Cc1ccccc1)C(=O)NCc1ccc(N(C)C)cc1,.,.,-11%,-18%,.,20µM*
CC1(C)Cc2c(C#N)c(N3CCCC3)nc(-c3ccco3)c2CO1,.,.,25µM*,84%,.,-17%
N#Cc1sc2nc(-c3ccccc3)cc(-c3ccco3)c2c1N,>77,?,-18%,2.5µM*,24%,4µM*
CCOC(=O)c1nn(-c2cc(C(=O)OC)cc(C(=O)OC)c2)cc1O,>77,>57,-1%,4%,3%,-2%
c1cnc2c(c1)ccc1cccnc12,.,.,0.63µM*,-7%[11.4 µM],5%,22%
CCCN1CCC(NC(=O)Nc2ccc(OC)c(OC)c2)CC1,>77,>57,-10%,4%,-1%,0%
CNc1ccccc1,.,.,-3%,-6%,.,-2%
COc1ccc(-n2nc3cc(C)c(NC(=O)c4cccnc4)cc3n2)cc1,>77,9.6*,1%,172%,10%,5%
c1ccc(-c2nnc3sc(-c4csc5c4CCCC5)nn23)cc1,.,i,-4%,217%,9%,16µM*
O=C(CN1C(=O)c2cccc3cccc1c23)NCC1CCCO1 (stereo unspecified),>77,?,-2%,8%,-5%,5%
CCCC(=O)c1cc(O)c(O)cc1O,.,.,-7%,?,.,4µM*
CCCCCNC(=O)C(C#N)c1nc2ccccc2nc1N1CC(C)OC(C)C1 (stereo unspecified),.,>26,.,.,.,.
COc1ccc(-c2ccc(-c3noc(C)n3)c(OC)n2)cc1,>77,>57,1%,38%,8%,-15%
COc1ccc(CNc2ncnc3ccc(-c4ccc(N(C)C)cc4)cc23)c(OC)c1,.,.,?,2.5µM*,?,?
O=C(Nc1ccc(F)cc1F)c1cccnc1,>77,>57,-1%,-4%,.,21%
O=C(COc1ccccc1)Nc1ccccc1N1CCN(c2ccccc2)CC1,>77,>57,2%,0%,-4%,-12%
CN(C)CCCN1c2ccccc2Sc2cnccc21,.,.,-3%[11 µM],-24%[11.4 µM],.,24%[11.4 µM]
COc1cc2c(cc1OC)C(CCN)=NCC2,.,.,-1%[11 µM],-29%[11.4 µM],.,11%[11.4 µM]
COc1ccc(S(=O)(=O)N(C(C)=O)c2ccc3oc(=O)sc3c2)cc1,>77,>57,-15%,-1%,22%,5µM*
SMILES,GBA mod,Bst PK mod,Hsp90 Hop PPI,Tau filament bind,USP2a inhib,ALOX15 inhib
Cc1ccc(Oc2cc(C)nc(-c3ccccc3O)n2)cc1,>77,>57,23%,9%,-5%,3%
COCCn1c(C)cc(C(=O)COC(=O)c2n[nH]c3ccccc23)c1C,>77,1.4*,-13%,38%,32%,-7%
CCN1C(=O)/C(=C2/Sc3ccc(OC)cc3N2C)SC1=Nc1cccc(O)c1,>77,>57,-7%,3.2µM*,10%,-14%
COc1ccc2oc(=O)c(-c3nnc(NCc4ccco4)s3)cc2c1,9.9*,>57,6%,29%,28%,0%
Cc1nc2c(c(=O)n1Cc1ccccc1Cl)c1nc3ccccc3nc1n2Cc1ccco1,>77,>57,-5%,16µM*,-18%,?
CC1=CC(C)(C)Nc2ccccc21,.,.,-5%,16µM*!,.,-8%
C=CCn1c(N)c(C(=O)NCC2CCCO2)sc1=S (stereo unspecified),>77,>57,-6%,11%,1%,?
Nc1ccccc1C(=O)C[C@@H](N)C(=O)O,.,.,?,40µM*,.,.
O=c1c2ccccc2sn1-c1ccc(S(=O)(=O)N2CCCCC2)cc1,>77,>57,-9%,6%,8%,?
Cc1nn2cc(-c3ccccc3)nc2s1,>77,?,1%,4%,-3%,25µM*
CCc1cc(=O)oc2cc(C)c(CN3CCCC3)c(O)c12,.,>26,.,.,.,.
O=C(NCCC1=CCCCC1)C1CCCN(S(=O)(=O)c2cccnc2)C1 (stereo unspecified),.,.,-1%[2.3 µM],0%,.,-7%
O=S(=O)(O)c1ccc2c(N=Nc3c(O)ccc4ccccc34)cccc2c1,.,.,?,3.2µM*,.,-14%[11.4 µM]
CCOC(=O)Cn1nnc(-c2ccc(OCC(C)C)cc2)n1,>77,>57,2%,8%,5%,-9%
Nc1nonc1-c1nc2ccccc2n1CC(=O)N1CCN(c2ccc(F)cc2)CC1,>77,>57,-6%,38%,27%,-1%
CCOc1ccccc1N1CCN(c2nc3ccccc3nc2C(C#N)C(=O)OC)CC1 (stereo unspecified),.,>26,.,.,.,.
CCOC(=O)c1sc(NC(=O)c2cccs2)cc1C,>77,.,1%,4%,3%,3%
CCCCCC[C@@H]([C@@H](C)O)n1cnc2c(N)ncnc21,.,.,1%,?,.,13µM*
O=C(NCc1ccc2c(c1)OCO2)c1c(F)c(F)c(F)c(F)c1F,>77,7.7*,1%,-1%,-1%,5%

# Screening data (PubChem BioAssay)
